These results are taken from PubChem BioAssay (NCATS).

“And” between values parts separate entries of the source, which are not always exact repeats. Equal entries are not always repeated. Records with an inconclusive call do not appear. Where a call stands in place of a potency, no number is given. More than one record can exist for a structure, and the calls need not agree. The source made the active and inactive calls. The call rests on the fitted dose curve; in most records, active means well fitted inhibition curve with a large enough effect; inconclusive means small, poorly fitted or top-dose-only effect; inactive means no such curve, though single readings can be large or run the other way. Non-standard residues stand in square brackets, D forms with d. Residues, ends and D or L forms follow the SMILES beside them. Peptide text beside a SMILES is read from it. *: point of attachment. Sta = CC(C)C[C@H](N)[C@@H](O)CC(=O)O; Isovaleryl = CC(C)CC(=O)*
Potency means the concentration at half of the fitted maximal effect.

The experiment can be described thus: Primary qHTS for inhibitors of nuclear receptor binding SET domain protein 2 (NSD2) in an RCH-ACV wild type WT cells (2C) (AID 1645877). Further: nearly all actives have a fitted effect of over 70% in size. The following applies: RCH-ACV (leukaemia line) NSD2 WT (2C) viability, CellTiter-Glo, 72 h; series mostly up to 44.9 µM. (In general: Quantitative high-throughput screening tests each substance at several concentrations.)
Regarding `CC(C)CC(=O)N[C@H](C(=O)N[C@H](C(=O)N[C@@H](CC(C)C)[C@@H](O)CC(=O)N[C@@H](C)C(=O)N[C@@H](CC(C)C)[C@@H](O)CC(=O)O)C(C)C)C(C)C` (Isovaleryl-VV[Sta]A[Sta]-OH), the Potency result is “inactive”.

For `CC1(C)NC(=O)N(c2ccc([N+](=O)[O-])c(C(F)(F)F)c2)C1=O`, the Potency entry is “inactive”.

Regarding `NNc1nncc2ccccc12`, the Potency entry is “inactive”.

Take `Cn1c(NCCN(CCO)CCCc2ccc([N+](=O)[O-])cc2)cc(=O)n(C)c1=O`: the Potency result was “inactive”.

Turning to `O=C(NC(Cc1cc(=O)[nH]c2ccccc12)C(=O)O)c1ccc(Cl)cc1` (centres undefined), the Potency result was “inactive”.

As to `Cc1nc2n(c(=O)c1CCN1CCC(c3noc4cc(F)ccc34)CC1)CCCC2`, the Potency result was “inactive”.

`O=C(O)c1cccnc1Nc1cccc(C(F)(F)F)c1`: the Potency result is “inactive”.

Regarding `C=C(c1ccc(C(=O)O)cc1)c1cc2c(cc1C)C(C)(C)CCC2(C)C`, the Potency result was “inactive”.

Consider `Nc1cccc2c1CN(C1CCC(=O)NC1=O)C2=O` (centres undefined), for which the Potency entry was “inactive”.

On to `COCCCN1CCC(NC(=O)c2cc(Cl)c(N)c3c2OCC3)CC1`, for which the Potency entry is “inactive”.

Turning to `c1ccc2[nH]c(-c3cscn3)nc2c1`, the Potency result is “inactive and 13.2 µM (active)”.

Regarding `O=c1cc(N2CCOCC2)oc2c(-c3ccccc3)cccc12`, the Potency is 2.63 µM (active).

Regarding `CCCc1cc(=O)[nH]c(=S)[nH]1`, the Potency entry is “inactive”.

As for `O=C(O)c1cc(=O)c2c(OCC(O)COc3cccc4oc(C(=O)O)cc(=O)c34)cccc2o1`, the Potency result is “inactive”.

With `CS(=O)(=O)OCCCCOS(C)(=O)=O`, the Potency entry was “inactive”.

Turning to `COC1=C(OC)C(=O)C(CCCCCCCCCCO)=C(C)C1=O`, the Potency is 9.44 µM (active) and 18.6 µM (active).

In the case of `CC(C)C[C@H](NC(=O)[C@H](Cc1ccccc1)NC(=O)c1cnccn1)B(O)O`, the Potency was 3.8 nM (active) and 6.5 nM (active) and 18.6 nM (active).

Regarding `O=C(c1ccccc1)c1ccc2n1CCC2C(=O)O` (centres undefined), the Potency result is “inactive”.

With `Nc1ccn([C@@H]2O[C@H](CO)[C@@H](O)C2O)c(=O)n1` (some centres undefined), the Potency was 0.0166 µM (active).

For the compound `COc1ccc(C2(C#N)CCC(C(=O)O)CC2)cc1OC1CCCC1` (centres undefined), the Potency result is “inactive”.

As for `Cc1ncc([N+](=O)[O-])n1CC(C)O` (centres undefined), the Potency entry is “inactive”.

As to `O=c1oc2cc(O)ccc2s1`, the Potency was 20.9 µM (active).

For `CN(C)c1ccc2nc3ccc(=[N+](C)C)cc-3sc2c1`, the Potency was 1.32 µM (active) and 2.37 µM (active).

`O=C1NC(=O)C(c2ccccc2[N+](=O)[O-])=C1Nc1ccc(O)c(Cl)c1`: the Potency is 18.6 µM (active).

With `Nc1cc(C(Cl)=C(Cl)Cl)c(S(N)(=O)=O)cc1S(N)(=O)=O`, the Potency entry was “inactive”.

`CC(C)(S)[C@@H](N)C(=O)O`: the outcome is “inactive [at 4.96 µM]”.

For the compound `c1cnc2cc3c(cc2n1)C1CNCC3C1`, the Potency entry was “inactive”.

With `Cc1cc(Cl)ccc1OCCCC(=O)NO`, the Potency is 1.66 µM (active).

As to `NCCCCNCCCN`, the Potency was 6.61 µM (active).

Turning to `Cc1cc(=O)oc2cc(O)ccc12`, the Potency entry is “inactive”.

As for `COc1ccccc1N1CCN(CCN(C(=O)C2CCCCC2)c2ccccn2)CC1`, the Potency result is “inactive”.

With `CCC(C)(Oc1ccc(C2(c3ccc(OC(C)(CC)C(=O)O)cc3)CCCCC2)cc1)C(=O)O` (centres undefined), the Potency result is “inactive”.

Take `Cc1nc(-c2ccc(OCC(C)C)c(C#N)c2)sc1C(=O)O`: the Potency result is “inactive”.

As to `CN(C)c1ccc(O)c2c1C[C@H]1C[C@H]3[C@H](N(C)C)C(=O)C(C(N)=O)=C(O)[C@@]3(O)C(=O)C1=C2O`, the Potency result was “inactive”.

`COC(=O)[C@H](Cc1ccccc1)NC(=O)[C@@H](N)CC(=O)O` (H-Asp-Phe-OMe): the Potency entry is “inactive”.

In the case of `CCc1nc(N)nc(N)c1-c1ccc(Cl)cc1`, the Potency is 3.35 µM (active) and 4.17 µM (active).

For `CCOC(=O)C(C)Oc1cccc2c(=O)n(CC(=O)Nc3ccc4c(c3)OCCO4)ccc12` (centres undefined), the Potency entry was “inactive”.

Turning to `O=C(NCC1CCCCN1)c1cc(OCC(F)(F)F)ccc1OCC(F)(F)F` (centres undefined), the Potency entry is “inactive”.

Take `CCN(CCO)CCCC(C)Nc1ccnc2cc(Cl)ccc12` (centres undefined): the outcome is “inactive [at 4.96 µM]”.
